This is an account of results in article PMC4336329 (PLoS ONE, 2015).

In all, about 310,000 compounds went through this assay and about 14,000 (4.5%) showed an effect of 50% or more. Effects have a minus sign here. Shown is part of a subset that was picked to be rich in strong results.
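Note: peak tail current of the secondary pulse compared with the same well before compound.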

The target of the assay is human ether-à-go-go-related gene (hERG) potassium channel (human, UniProt Q12809). Put plainly: primary screen, population patch clamp on CHO cells stably expressing hERG; higher = less effect of the substance.
human ether-à-go-go-related gene (hERG) potassium channel, sequence (Q12809 whole entry, looked up): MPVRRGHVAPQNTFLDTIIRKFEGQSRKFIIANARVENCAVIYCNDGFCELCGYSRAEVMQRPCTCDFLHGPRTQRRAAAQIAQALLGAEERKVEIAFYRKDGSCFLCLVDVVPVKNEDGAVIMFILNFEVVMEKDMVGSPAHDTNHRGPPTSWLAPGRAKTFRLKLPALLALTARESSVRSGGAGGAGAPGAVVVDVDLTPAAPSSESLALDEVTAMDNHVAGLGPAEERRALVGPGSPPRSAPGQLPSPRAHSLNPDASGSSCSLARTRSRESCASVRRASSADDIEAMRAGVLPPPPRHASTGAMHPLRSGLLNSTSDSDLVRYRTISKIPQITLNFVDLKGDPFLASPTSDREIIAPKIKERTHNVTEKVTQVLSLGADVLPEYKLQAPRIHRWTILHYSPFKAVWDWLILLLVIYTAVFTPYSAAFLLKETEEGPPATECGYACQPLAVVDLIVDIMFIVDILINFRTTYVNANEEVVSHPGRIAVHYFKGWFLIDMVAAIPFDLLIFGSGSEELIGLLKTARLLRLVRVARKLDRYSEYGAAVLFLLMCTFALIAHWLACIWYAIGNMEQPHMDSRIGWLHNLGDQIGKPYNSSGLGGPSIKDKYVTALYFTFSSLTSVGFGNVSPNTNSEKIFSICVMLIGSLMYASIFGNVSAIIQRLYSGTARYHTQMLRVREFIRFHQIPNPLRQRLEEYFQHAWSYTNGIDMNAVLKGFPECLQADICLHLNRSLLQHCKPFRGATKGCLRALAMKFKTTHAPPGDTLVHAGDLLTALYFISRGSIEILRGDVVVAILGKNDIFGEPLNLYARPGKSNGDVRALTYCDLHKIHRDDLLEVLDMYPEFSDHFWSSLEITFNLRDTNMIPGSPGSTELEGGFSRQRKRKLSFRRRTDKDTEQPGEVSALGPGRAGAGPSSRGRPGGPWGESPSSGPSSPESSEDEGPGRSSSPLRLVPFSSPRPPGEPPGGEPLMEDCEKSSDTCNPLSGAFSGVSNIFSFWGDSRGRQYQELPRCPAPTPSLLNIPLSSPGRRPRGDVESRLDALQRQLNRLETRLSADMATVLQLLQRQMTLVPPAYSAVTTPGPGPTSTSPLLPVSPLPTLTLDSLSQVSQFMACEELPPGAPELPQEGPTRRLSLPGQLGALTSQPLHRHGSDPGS
As for `Cc1cccc(NS(=O)(=O)c2ccc(C(=O)NCCCN3CCCC3=O)cc2)c1C`, the “hERG current change (%, negative = inhibition) at 10uM” value was 4.04%.

Turning to `COC(=O)c1cc(COC(=O)c2nc3nccc(C)n3n2)oc1C`, the “hERG current change (%, negative = inhibition) at 10uM” value is 15.7%. In the case of `Cc1ccc(NC(=O)c2sc3nc4c(c(-c5ccco5)c3c2N)CCC4)cc1`, the “hERG current change (%, negative = inhibition) at 10uM” value is listed as 11.6%.

Take `COc1cc2[nH]c(=S)n(Cc3ccccc3)c(=O)c2cc1OC`: the “hERG current change (%, negative = inhibition) at 10uM” value is reported as 11.4%. The result for `CCc1ccc2nc(SCC(=O)Nc3nnc(C)s3)c(C)cc2c1` reads 16%; that for `CC(C)Cn1c(=O)c2c(nc3n2CC(C)CN3Cc2ccccc2)n(C)c1=O` (stereo not shown), -83.3%; that for `COc1ccc2[nH]cc(C(O)CN3CCN(c4ccccc4F)CC3)c2c1` (stereo not shown), -22%. As for `N#C/C(=C\c1ccc(-c2cccc([N+](=O)[O-])c2)o1)C(=O)NCCN1CCOCC1`, the “hERG current change (%, negative = inhibition) at 10uM” value is -47.2%.

On to `Cc1ccc(S(=O)(=O)Nc2ccc(C(=O)N3CCCC3)cc2)cc1`, for which the “hERG current change (%, negative = inhibition) at 10uM” value is -0.474%. In the case of `N#CCc1c(C#N)c(N)nc(N2CCN(S(=O)(=O)c3ccccc3)CC2)c1C#N`, the “hERG current change (%, negative = inhibition) at 10uM” value is given as -0.357%.

`C=CCn1c(=O)c(C(=O)NCc2ccccc2)c(O)c2ccccc21`: the “hERG current change (%, negative = inhibition) at 10uM” value worked out at 15.4%. For `Cc1ccc(N(C(=O)CNC(=O)c2ccco2)C(C(=O)NC2CCCCC2)c2cccnc2)c(C)c1` (stereo not shown), the “hERG current change (%, negative = inhibition) at 10uM” value is -71.9%. Next, `CC(Cc1ccccc1)[n+]1cc(/N=C(\[O-])Nc2ccccc2)on1` (stereo not shown): -17.4%; `CCN(CC)CCCNC(=O)C1CCN(c2ncnc3c2sc2cccc(F)c23)CC1`: -50.2%. The result for `CCOc1ccc(N/C(SC)=C(/C#N)C(N)=O)cc1` reads 4.98%.

Consider `COc1cccc(N/C(SCc2cccc([N+](=O)[O-])c2)=C(/C#N)C(N)=O)c1`, for which the “hERG current change (%, negative = inhibition) at 10uM” value was -19.9%. Next, `O=C(CN(c1cccc(C(F)(F)F)c1)S(=O)(=O)c1ccccc1)N1CCOCC1`: -30.5%. Next, `O=C(Nc1cc(Cl)ccc1Oc1ccccc1)c1ccccc1F`: -4.45%; `Cc1ccc(-c2nc(N)sc2CC(=O)OCC(=O)N2C(C)CCCC2C)cc1` (stereo not shown): -7.22%. The result for `Cc1ccccc1Cn1c(=O)n(Cc2ccco2)c(=O)c2ccccc21` reads 2.24%; that for `COc1cc2c(cc1OC)C(c1ccccc1)CC2=O` (stereo not shown), 7.03%. Regarding `CCOC(=O)C(=O)Nc1ccc(OCc2ccccc2)cc1`, the “hERG current change (%, negative = inhibition) at 10uM” value is reported as 20.2%.

Take `CCCCN(CC(=O)NCc1ccc(F)cc1)C(=O)c1ccco1`: the “hERG current change (%, negative = inhibition) at 10uM” value is reported as 8.72%.

In the case of `CCOc1ccc(-n2c(=O)[nH]cc(C(=O)N3CCCc4ccccc43)c2=O)cc1`, the “hERG current change (%, negative = inhibition) at 10uM” value came to -9.75%. The result for `COc1ccc(-n2cc(CNC3CCOCC3)c(-c3cccc(F)c3)n2)cc1` reads -48.2%; that for `OCCC1CN(Cc2nc3c(s2)CCCC3)CCN1Cc1ccccc1` (stereo not shown), -22.5%. The result for `CN(CC(=O)Nc1ccc(C(N)=O)cc1)CC(=O)Nc1ccccc1Cl` reads -5.04%; that for `O=C(Nc1ccc(Br)cc1)C1CCN(C(=O)c2ccc(F)cc2)CC1`, -61.9%; that for `CC(=O)N1CCN(CC(=O)Nc2cccc(S(=O)(=O)N3CCCCCC3)c2)CC1`, -23.3%. The result for `Fc1ccc(CNc2nc(-c3cccnc3)nc3ccccc23)cc1` reads -50.4%; that for `O=C(N1CCOCC1)N(Cc1ccco1)CC1CCCO1` (stereo not shown), -48.5%; that for `Cc1cccc(OC(=O)c2sc3ncn(C)c(=O)c3c2C)c1`, 3.54%.

Consider `O=C(CCNC(=O)c1ccccc1)NCCCc1ccccc1`, for which the “hERG current change (%, negative = inhibition) at 10uM” value was determined as 6.54%. The result for `COc1ccccc1N1CCN(Cc2c(F)cccc2F)CC1` reads -18%; that for `FC(F)Sc1ccc(-n2c(-c3ccc(Cl)cc3)c[n+]3c2CCC3)cc1.[Br-]`, -92.6%; that for `COc1cccc(CC(=O)Nc2ccc3nc(C)sc3c2)c1`, 8.73%.

Take `COc1cc(/C=N/NC(=O)CNC(=O)c2ccc3c(c2)OCCO3)ccc1O`: the “hERG current change (%, negative = inhibition) at 10uM” value was 1.98%. The result for `CCN(CC)S(=O)(=O)c1cccc(-c2nnc(SCC(N)=O)n2N)c1` reads -28.9%.

In the case of `Cc1ccc(Cn2nc(C)c(NC(=O)CCCn3nc(C)c([N+](=O)[O-])c3C)c2C)cc1`, the “hERG current change (%, negative = inhibition) at 10uM” value is reported as -10.9%. Take `CCCn1c(SCC(=O)NC2CCCCC2)nnc1-c1ccco1`: the “hERG current change (%, negative = inhibition) at 10uM” value is listed as -20.3%.

For the compound `COc1ccc(C)cc1NC(=O)c1nnn(Cc2cccc(F)c2)c1N`, the “hERG current change (%, negative = inhibition) at 10uM” value was determined as 7.11%. `COCCCN1CCN(c2nnc3n2-c2sc(Br)cc2C(c2ccccc2Cl)=NC3)CC1.CS(=O)(=O)O`: the “hERG current change (%, negative = inhibition) at 10uM” value is given as -47.7%. As to `COc1ccc(C(=O)N2CCN(c3ccc(F)cc3)CC2)cc1S(=O)(=O)NC1CC1`, the “hERG current change (%, negative = inhibition) at 10uM” value was -59.2%. Next, `CCCc1ccc(OCC(=O)NNC(=O)c2cccnc2)cc1`: -10.9%; `COc1ccc(C(=O)OCC(=O)NCC2CCCO2)cc1[N+](=O)[O-]` (stereo not shown): 2.12%; `Cc1ccc(CS(=O)Cc2ccc(C(=O)N3CCN(c4ccc(F)cc4)CC3)o2)cc1` (stereo not shown): -52.9%.
